Bioassay records: PubChem BioAssay, National Center for Advancing Translational Sciences (NCATS)
ClpP mod: qHTS Assay for Activators of ClpP; ATP-dependent Clp protease proteolytic subunit (Bacillus subtilis (strain 168)), P80244; purified B. subtilis ClpP, FRET peptide cleavage, 20 min; Potency, µM (highest dose often 57.5 µM), for the others: at the top dose activity change, negative = active; 340,000 compounds, 1.9% hits; active means well fitted falling curve with a large enough effect; inconclusive means small, poorly fitted or top-dose-only effect; inactive means no such curve, though single readings can be large or run the other way; further: potency means the concentration at half of the fitted maximal effect; the source files actives as falling curves though it sought activators and does not explain the sign; nearly all actives have a fitted effect of over 65% in size
Target sequence (P80244 whole entry, looked up): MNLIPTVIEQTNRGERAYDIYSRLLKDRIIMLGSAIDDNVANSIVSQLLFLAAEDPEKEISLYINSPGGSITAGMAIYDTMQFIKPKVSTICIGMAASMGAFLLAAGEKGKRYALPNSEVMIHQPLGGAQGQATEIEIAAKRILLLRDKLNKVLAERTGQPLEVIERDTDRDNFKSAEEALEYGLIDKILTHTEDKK
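Purified B. subtilis ClpP, 10 microg/mL final in Tris/HCl pH8 with KCl, BSA, glycerol and Tween-20, cleaved an Abz/nitrotyrosine-quenched decapeptide. Fluorescence (ex 320, em 430) was read at 0 and 20 min at room temperature. Delta was normalized to 5.8 microM ADEP and DMSO/no-enzyme controls.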
Apoferritin bind: candidate novel general anesthetic via apoferritin binding; apoferritin/1-aminoanthracene competitive binding, fluorescence; P02791; Potency, µM (highest dose often 77.5 µM), for inactives: top-dose activity change, negative = displacement, actives largely listed as inhibitors; 350,000 compounds, 0.074% hits; further: potency means the concentration at half of the fitted maximal effect; on the % scale 0 is the no-effect control and ±100 the full control effect; nearly all actives have a fitted effect of over 20% in size
Target sequence (P02791 2-175 limits assumed): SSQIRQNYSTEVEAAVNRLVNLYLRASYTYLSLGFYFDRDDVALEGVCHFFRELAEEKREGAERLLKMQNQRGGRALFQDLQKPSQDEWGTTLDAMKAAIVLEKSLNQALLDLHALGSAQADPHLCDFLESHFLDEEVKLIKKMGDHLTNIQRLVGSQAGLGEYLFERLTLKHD
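10 uM apoferritin + 50% sat. 1-AMA, PBS; cpd 10 min RT; Ex380/Em535 endpoint; normalized to free probe vs complex; 4-param Hill fit; propofol titration as pos. ctrl.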
CBFb RUNX1 block: inhibitors of human CBF-beta and RUNX1 interaction | Potency, µM (top dose mostly 59.8 µM), inactives show at the top dose activity, negative = inhibition, hits mostly inhibitors | AID 1477 | AlphaScreen CBFb-His/RUNX1-biotin binding, biochemical | 230,000 tested, under 10 active | Q01196+Q13951; further: % of control where 0% means no effect
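His-tagged CBF-beta and biotinylated RUNX1 (30 nM each) were premixed 20 min at room temperature, exposed to compound for 15 min, then given nickel-chelate and streptavidin AlphaScreen beads (50 ng each). After 90 min, AlphaScreen signal was read.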
Glioma ERSR ind: induces the endoplasmic reticulum stress response in human glioma cells; U87-MG GRP78 promoter luciferase reporter, 16 h; Potency, µM, for inactives: at the top dose activation, actives largely listed as activators; 420,000 compounds, 0.02% hits; AID 602332; further: potency means the concentration at half of the fitted maximal effect; series mostly up to about 76 µM; % of control where 0% means no effect; nearly all actives have a fitted effect of over 35% in size
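ERSR induction read as luciferase luminescence (Bright-Glo, 10 min at room temperature) in stably transfected human U87-MG glioma cells exposed to compounds for 16 h, using GRP78 as sensor.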
a7 integrin act: activators of alpha7 integrin expression for muscular dystrophy | Potency, µM (top dose mostly 38.3 µM), without a hit: top-dose activation, actives largely listed as activators | alpha7betagal myoblasts, beta-gal FDG fluorescence, 48 h | 350,000 compounds, 0.064% hits;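 further: potency means the concentration at half of the fitted maximal effect; 100% = response of the positive control SU9516; nearly all actives have a fitted effect of over 60% in size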
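Alpha7betagal+/- myoblasts (passage 13) were plated 16-24 hr, then exposed to compounds (1:260 dilution of DMSO stock) for 48 hours at 37C. After MPER lysis, β-galactosidase reporter activity was read as FDG fluorescence (ex 480/em 540) after 30 minutes.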
N370S GC: inhibits or activates N370S mutant glucocerebrosidase. P04062. N370S GC spleen homogenate, 4MU-glucoside fluorescence. Potency, µM (highest dose often 59.4 µM), inactives show top-dose activity change, negative = inhibition, actives largely listed as inhibitors. 330,000 compounds, 0.092% hits. AID 2101;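 further: potency means the concentration at half of the fitted maximal effect; 0% = full enzyme activity and -100% = no enzyme basal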
Active calls of the source: *; ! = not active in a repeat; [ ] = another dose, or the depositor's remark. The sample as a whole holds a higher share of hits than the screen did. Unless noted, the call rests on the fitted dose curve; in most records, active means well fitted curve in the direction sought with a large enough effect; inconclusive means small, poorly fitted or top-dose-only effect, or another doubt; inactive means no such curve, though single readings can be large; an effect the other way counts as inactive or inconclusive.

`COCCCn1c(C(=O)N2CCOCC2)cc2c(=O)n3cccc(C)c3nc21` gave ClpP mod 28µM*, Glioma ERSR ind -5% and a7 integrin act -15%.
`Cc1cc(C)c2cc(C#N)c(N3CCCC3)nc2c1` gave ClpP mod 25µM*, Apoferritin bind 2%, CBFb RUNX1 block 10%, Glioma ERSR ind -1%, a7 integrin act 18% and N370S GC 6%.
`Cc1cccc(N2CCN(c3nc4ccccc4c(=O)n3-c3ccc(Cl)cc3)CC2)c1C` gave ClpP mod 18µM*, Apoferritin bind 3% and Glioma ERSR ind -2%.
COc1ccc(C2C3=C(CC(C)(C)CC3=O)Nc3n[nH]c(C)c32)cc1 (stereo not drawn) was read as ClpP mod 35µM*, Apoferritin bind inconclusive, CBFb RUNX1 block 1%, Glioma ERSR ind -2%, a7 integrin act -45% and N370S GC -11%.
Screening CCc1nn2c(=O)cc(COC(=O)c3ccc(NC(=O)CCc4ccccc4)cc3)nc2s1 returned ClpP mod inconclusive, Apoferritin bind -4% and Glioma ERSR ind -1%.
For COc1ccc2[nH]c3c(N4CCC(O)(c5cccc(C(F)(F)F)c5)CC4)ncnc3c2c1 the results were ClpP mod 32µM*, Apoferritin bind 9%, CBFb RUNX1 block -3%, Glioma ERSR ind -17%, a7 integrin act -66% and N370S GC -15%.
`COc1cc(NC(=O)CSc2nc(=O)n(CCCN3CCOCC3)c3c2CCC3)cc(OC)c1` gave ClpP mod 25µM*, Glioma ERSR ind -2%, a7 integrin act -26% and N370S GC -4%.
For CCN(CC)CCCNc1nc2cc(OC)c(OC)cc2c2nc(-c3ccccc3)nn12 the results were ClpP mod 32µM*, Apoferritin bind -21%, CBFb RUNX1 block 0%, Glioma ERSR ind -12%, a7 integrin act -70% and N370S GC -10%.
`COc1ccc(-c2nc(-c3ccc4c(c3)OCO4)[nH]c2-c2ccc(OC)cc2)cc1` gave ClpP mod 11%, Apoferritin bind 7%, CBFb RUNX1 block -19%, Glioma ERSR ind 1%, a7 integrin act -58% and N370S GC -2%.
`CC(C)NC(C(=O)Nc1cc(Cl)cc(Cl)c1)c1ccccc1` (stereo not drawn) gave ClpP mod 28µM*, Apoferritin bind inconclusive, CBFb RUNX1 block 7%, Glioma ERSR ind -4%, a7 integrin act -25% and N370S GC -12%.
`OCCN1CCN(CC(O)COc2ccc(C34CC5CC(CC(C5)C3)C4)cc2)CC1` (stereo not drawn) gave ClpP mod 0%, Apoferritin bind inconclusive, CBFb RUNX1 block -2%, Glioma ERSR ind -6%, a7 integrin act -67% and N370S GC inconclusive.
Screening COc1ccc(CNC(=O)c2cc3cccc4c3n2CC(C)S4)cc1OC (stereo not drawn) returned ClpP mod 32µM*, Apoferritin bind 94% and Glioma ERSR ind -3%.
`Cc1cccnc1-c1cccc2c1OC(CNC(=O)C(=O)c1ccccc1)C2` (stereo not drawn) gave Glioma ERSR ind -4%.
Screening CCCN(CCC)c1ccc(/C=C/c2sc3ccccc3[n+]2CCCCI)cc1 returned ClpP mod 2% and Glioma ERSR ind -6%.
For Cc1cnc(-n2ncc(C(=O)NCCc3ccncc3)c2-c2cccs2)nc1-c1ccc(F)cc1 the results were Glioma ERSR ind -2%.
Screening CC(=O)N/C(=C/c1ccccc1)c1sc2ccccc2[n+]1CCCCI returned ClpP mod 1% and Glioma ERSR ind 0%.
For O=C(N/N=C/c1ccc(F)c(F)c1)c1cc2c(s1)-c1ccccc1CC2 the results were ClpP mod 32µM*, Apoferritin bind -7%, CBFb RUNX1 block 6%, Glioma ERSR ind -1%, a7 integrin act 18% and N370S GC -1%.
Fc1cccc2sc(Nc3nc4cc5c(cc4s3)OCO5)nc12 was read as ClpP mod 14µM*, Apoferritin bind 172%, CBFb RUNX1 block 1%, Glioma ERSR ind 3%, a7 integrin act -20% and N370S GC -6%.
OCCCc1nc2n(n1)C(c1cccs1)C=C(c1ccccc1)N2 (stereo not drawn) was read as Apoferritin bind 781%, CBFb RUNX1 block 1% and N370S GC 2%.
Screening CCCCCn1c(=O)[nH]c2cc(C(=O)NCCCN3CCCCC3)ccc2c1=O returned ClpP mod 28µM*, Apoferritin bind -6%, CBFb RUNX1 block 16%, Glioma ERSR ind -5%, a7 integrin act -4% and N370S GC 6%.
For CCc1ccc(S(=O)(=O)c2cn(C)c3cc(N4CCN(CC)CC4)c(F)cc3c2=O)cc1 the results were ClpP mod 11µM*, Apoferritin bind -15% and Glioma ERSR ind -1%.
Screening CN(C)S(=O)(=O)c1ccc(Nc2nc(C3CC3)nc3c2nnn3Cc2ccccc2Cl)cc1 returned ClpP mod 32µM*, Apoferritin bind -1%, CBFb RUNX1 block 4%, Glioma ERSR ind -4%, a7 integrin act 0% and N370S GC 19%.
For Cc1cc[n+]2c3c(cccc13)CCC2 the results were ClpP mod 25µM*, Apoferritin bind -11%, CBFb RUNX1 block -4%, Glioma ERSR ind 1%, a7 integrin act -24%[7.66 µM] and N370S GC 2%.
COc1cc2c(cc1NC(=O)CSc1ccc(C)cc1)oc1ccccc12 was read as ClpP mod inconclusive, Apoferritin bind 67%, CBFb RUNX1 block 19%, Glioma ERSR ind 3%, a7 integrin act -1% and N370S GC 26%.
For CCOC(=O)C1CCN(C(=O)CSCc2nc(-c3ccc(OCC)cc3)oc2C)CC1 the results were ClpP mod 28µM*, Apoferritin bind -14%, CBFb RUNX1 block 7%, Glioma ERSR ind -1%, a7 integrin act -36% and N370S GC 0%.
Screening COC(=O)Cn1c(=NC(=O)c2ccc(OC)cc2)sc2cc(OC)ccc21 returned ClpP mod 25µM*, Apoferritin bind 2%, CBFb RUNX1 block 11%, Glioma ERSR ind -2%, a7 integrin act 33% and N370S GC inconclusive.
`CCNC(=O)Cn1c(-c2cccs2)cc2ccccc21` gave ClpP mod 28µM*, Apoferritin bind -12% and Glioma ERSR ind -5%.
For CC(OC(=O)c1ccccc1OCCOc1ccccc1)C(=O)Nc1ccc(Br)cc1 (stereo not drawn) the results were ClpP mod -4% and Glioma ERSR ind 3%.
Screening CCCS(=O)(=O)N1CCCC(C(=O)c2cccc(Cl)c2)C1 (stereo not drawn) returned ClpP mod inconclusive, Apoferritin bind -14%, CBFb RUNX1 block 6%, Glioma ERSR ind -2%, a7 integrin act 6.3µM* and N370S GC -8%.
`CN(C)c1c(Br)cc(C=O)cc1Br` gave ClpP mod 1% and Glioma ERSR ind 0%.
CCc1cccc(NC(=O)COC(=O)c2ccccc2OCc2ccccc2Br)c1 was read as ClpP mod -10% and Glioma ERSR ind -4%.
